Records with an inconclusive call do not appear. The source made the active and inactive calls. How the source made its calls, unless noted: active means hit-call score of the fitted dose curve at least 0.9, where 1 is the maximum; inactive means score below 0.9.
Columns and labels:
[1] = target: Paired box protein Pax-6 (Homo sapiens) (UniProt P26367); assay: ATG_Pax6_CIS: Attagene CIS-FACTORIAL HepG2 Assay for human Paired Box 6 (PAX6) (AID 2282956); details: HepG2 CIS-FACTORIAL PAX6 reporter transcription, RNA readout; actives raise or lower the signal
Paired box protein Pax-6 (Homo sapiens), sequence (P26367 whole entry, looked up): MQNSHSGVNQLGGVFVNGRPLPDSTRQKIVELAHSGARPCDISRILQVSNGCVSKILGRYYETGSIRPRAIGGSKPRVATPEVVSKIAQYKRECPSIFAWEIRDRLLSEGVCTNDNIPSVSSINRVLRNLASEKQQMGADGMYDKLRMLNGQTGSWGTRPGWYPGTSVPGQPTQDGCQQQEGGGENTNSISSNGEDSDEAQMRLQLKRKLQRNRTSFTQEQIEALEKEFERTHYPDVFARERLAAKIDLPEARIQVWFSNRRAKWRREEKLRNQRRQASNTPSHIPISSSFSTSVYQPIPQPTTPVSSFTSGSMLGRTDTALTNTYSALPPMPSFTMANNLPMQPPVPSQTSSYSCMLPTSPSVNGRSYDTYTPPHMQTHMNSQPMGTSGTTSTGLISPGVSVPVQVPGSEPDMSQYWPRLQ
Method in brief: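 DMSO-referenced bidirectional fits of reporter mRNA fluorescence; HepG2 with transient cis-promoter MRTUs, 24 h post-dose, RT-PCR plus capillary electrophoresis detection.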

[2] = ATG_PXRE_CIS: Attagene CIS-FACTORIAL HepG2 Assay for human Pregnane X Receptor Element (PXRE) (AID 2282957); details: HepG2 Attagene CIS-FACTORIAL PXRE reporter, mRNA; actives raise or lower the signal
Method in brief: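 Read-out: fluorescence of reporter-specific RT-PCR products resolved by capillary electrophoresis, fitted bidirectionally relative to DMSO. Human HepG2 liver cells carried transfected cis-promoter reporter units and were exposed to chemicals for 24 h.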

[3] = ATG_PPRE_CIS: Attagene CIS-FACTORIAL HepG2 Assay for human Peroxisome Proliferator-activated Response Element (PPRE) (AID 2282958); details: HepG2 PPRE cis-element reporter, Attagene transcription factor profiling; actives raise or lower the signal
Method in brief: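 Measured endpoint: PPRE-controlled reporter mRNA, detected by RT-PCR and capillary electrophoresis fluorescence, from transiently transfected HepG2 cells 24 h after dosing. Curves fitted in both directions using DMSO baseline.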

[4] = ATG_RORE_CIS: Attagene CIS-FACTORIAL HepG2 Assay for human RAR-related Orphan Receptor Element (RORE) (AID 2282959); details: HepG2 Attagene cis-factorial RORE reporter, mRNA; actives raise or lower the signal
Method in brief: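 Transiently transfected HepG2 reporter cells were treated 24 h. Reporter transcripts were detected by RT-PCR and capillary electrophoresis, with bidirectional fitting against DMSO.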

[5] = ATG_Sox_CIS: Attagene CIS-FACTORIAL HepG2 Assay for human SRY-box transcription factor (SOX) (AID 2282960); details: HepG2 Attagene cis-factorial SOX reporter, mRNA; actives raise or lower the signal
Method in brief: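 Gain- or loss-of-signal endpoint, fitted bidirectionally with DMSO as negative control. Based on reporter mRNA from transfected HepG2 cells harvested 24 h post-treatment and quantified via RT-PCR and capillary electrophoresis.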

[6] = ATG_SREBP_CIS: Attagene CIS-FACTORIAL HepG2 Assay for human Sterol Regulatory Element Binding (SREBP) (AID 2282962); details: HepG2 Attagene cis-factorial SREBP reporter, mRNA; actives raise or lower the signal
Method in brief: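 In this cis-format assay, HepG2 liver cells express reporters controlled by promoter elements responsive to native transcription factors. Exposure lasts 24 h; reporter mRNA fluorescence from capillary electrophoresis gives the signal, fitted bidirectionally against DMSO.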

[7] = target: Signal transducer and activator of transcription 3 (Homo sapiens) (UniProt P40763); assay: ATG_STAT3_CIS: Attagene CIS-FACTORIAL HepG2 Assay for human Signal Transducer and Activator of Transcription 3 (STAT3) (AID 2282963); details: HepG2, Attagene cis-factorial STAT3 reporter transcription; actives raise or lower the signal
Signal transducer and activator of transcription 3 (Homo sapiens), sequence (P40763 whole entry, looked up): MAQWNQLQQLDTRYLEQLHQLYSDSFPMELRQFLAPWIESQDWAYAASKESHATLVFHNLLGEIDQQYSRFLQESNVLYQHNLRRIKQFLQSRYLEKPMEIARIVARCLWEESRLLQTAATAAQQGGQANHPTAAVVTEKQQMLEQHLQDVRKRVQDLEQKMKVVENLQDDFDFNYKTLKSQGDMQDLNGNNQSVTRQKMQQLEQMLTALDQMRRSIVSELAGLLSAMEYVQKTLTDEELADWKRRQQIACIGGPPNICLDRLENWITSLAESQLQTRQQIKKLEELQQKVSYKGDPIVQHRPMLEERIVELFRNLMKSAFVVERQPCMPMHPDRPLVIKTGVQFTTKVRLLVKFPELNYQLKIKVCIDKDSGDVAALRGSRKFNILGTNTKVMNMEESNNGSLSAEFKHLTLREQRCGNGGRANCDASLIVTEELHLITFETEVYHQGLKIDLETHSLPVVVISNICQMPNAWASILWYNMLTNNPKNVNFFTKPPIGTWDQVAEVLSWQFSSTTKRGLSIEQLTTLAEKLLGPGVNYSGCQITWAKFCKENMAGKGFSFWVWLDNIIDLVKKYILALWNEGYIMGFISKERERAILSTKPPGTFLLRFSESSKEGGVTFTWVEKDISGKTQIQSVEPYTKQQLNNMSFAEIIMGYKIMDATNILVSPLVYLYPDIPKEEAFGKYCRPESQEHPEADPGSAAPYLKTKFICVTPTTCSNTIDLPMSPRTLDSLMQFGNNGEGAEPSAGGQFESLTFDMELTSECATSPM
Method in brief: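 Cis-factorial format: endogenous transcription factors in HepG2 drive transfected reporter units. After 24 h treatment, reporter RNA was reverse-transcribed, amplified, FAM-labelled and HpaI-digested before CE analysis; activity scored in both directions against DMSO.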

[8] = ATG_TAL_CIS: Attagene CIS-FACTORIAL HepG2 Assay for human TAL Basal Promoter (AID 2282966); details: HepG2 Attagene cis-factorial TAL promoter reporter; actives raise or lower the signal;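 further: background control endpoint measuring basal TAL promoter reporter mRNA not a specific factor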
Method in brief: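 HepG2, transient MRTU transfection, 24 h compound exposure; RNA → oligo(dT) RT → PCR → 6-FAM primer extension → HpaI digest → CE fluorescence. Bidirectional curve fit vs DMSO. Background-control readout.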

[9] = ATG_TGFb_CIS: Attagene CIS-FACTORIAL HepG2 Assay for human Transforming Growth Factor (TGF) (AID 2282967); details: HepG2 Attagene CIS TGFb reporter, mRNA transcription; actives raise or lower the signal
Method in brief: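 After a 24-hour incubation with compound, transfected HepG2 cells were lysed for RNA; reporter cDNA was amplified, fluorescently end-labeled and separated by CE. DMSO served as baseline for bidirectional fits.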

[10] = ATG_VDRE_CIS: Attagene CIS-FACTORIAL HepG2 Assay for human Vitamin D Receptor Element (VDRE) (AID 2282968); details: HepG2 VDRE cis-reporter transcription, actives raise or lower the signal
Method in brief: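 Measures endogenous factor activity through cis-element-driven reporter transcripts in transiently transfected HepG2. Cells are treated 24 h; reporter mRNA is quantified by RT-PCR and capillary electrophoresis; fitting is bidirectional.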

[11] = target: X-box-binding protein 1 (Homo sapiens) (UniProt P17861); assay: ATG_Xbp1_CIS: Attagene CIS-FACTORIAL HepG2 Assay for human X-box Binding Protein 1 (XBP1) (AID 2282972); details: HepG2 XBP1 cis-element reporter, Attagene multiplex; actives raise or lower the signal
X-box-binding protein 1 (Homo sapiens), sequence (P17861 whole entry, looked up): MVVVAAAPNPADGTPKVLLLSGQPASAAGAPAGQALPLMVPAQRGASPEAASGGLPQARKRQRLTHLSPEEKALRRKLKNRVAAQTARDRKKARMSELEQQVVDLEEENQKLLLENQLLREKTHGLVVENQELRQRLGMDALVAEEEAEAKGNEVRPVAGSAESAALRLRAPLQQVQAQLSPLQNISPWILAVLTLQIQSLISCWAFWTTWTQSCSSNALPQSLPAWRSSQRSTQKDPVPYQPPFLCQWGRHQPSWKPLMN
Method in brief: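 Changes in reporter transcript abundance, read by RT-PCR and capillary electrophoresis, reflect endogenous transcription factor activity. Transfected HepG2 cells received compound for 24 hours; DMSO defined baseline for bidirectional analysis.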

[12] = ATG_M_19_TRANS: Attagene TRANS-FACTORIAL HepG2 Assay for M19 Transcription Factor (Internal Marker) (AID 2282974; active means hit-call score of the fitted dose curve at least 0.9, where 1 is the maximum); details: HepG2 Attagene TRANS-FACTORIAL M19 internal marker reporter
Method in brief: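 Using RT-PCR and capillary electrophoresis, reporter mRNA from transiently transfected human HepG2 cells was quantified following 24 h exposure; activity was fitted in the positive direction against DMSO.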

[13] = target: Estrogen-related receptor gamma (Homo sapiens) (UniProt P62508); assay: ATG_ERRg_TRANS: Attagene TRANS-FACTORIAL HepG2 Assay for human Estrogen-Related Receptor gamma (ERRg) (AID 2282977; active means hit-call score of the fitted dose curve at least 0.9, where 1 is the maximum;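 further: hits increase reporter signal over DMSO so potencies reflect activators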); details: HepG2 Attagene TRANS reporter, ERRg transactivation
Estrogen-related receptor gamma (Homo sapiens), sequence (P62508 whole entry, looked up, the tested form may be a part): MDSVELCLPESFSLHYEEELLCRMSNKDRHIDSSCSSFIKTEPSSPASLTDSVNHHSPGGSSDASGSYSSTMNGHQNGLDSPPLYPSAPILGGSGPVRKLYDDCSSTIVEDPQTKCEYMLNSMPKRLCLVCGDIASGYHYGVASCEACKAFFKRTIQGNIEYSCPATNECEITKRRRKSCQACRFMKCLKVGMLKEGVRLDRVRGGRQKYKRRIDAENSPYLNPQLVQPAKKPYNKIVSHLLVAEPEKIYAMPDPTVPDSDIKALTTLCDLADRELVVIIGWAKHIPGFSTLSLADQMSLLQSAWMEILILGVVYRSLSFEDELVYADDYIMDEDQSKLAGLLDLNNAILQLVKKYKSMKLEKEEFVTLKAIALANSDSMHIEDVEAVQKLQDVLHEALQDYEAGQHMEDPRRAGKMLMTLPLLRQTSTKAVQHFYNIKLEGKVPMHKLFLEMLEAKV
Method in brief: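 Readout: fluorescent reporter-mRNA fragments resolved by capillary electrophoresis after RT-PCR and HpaI cut. Cells: transiently transfected HepG2 carrying GAL4-UAS reporters driven by exogenous NR-Gal4 chimeras, dosed 24 h. Activity fitted upward relative to DMSO baseline.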

[14] = ATG_TCF_b_cat_CIS: Attagene CIS-FACTORIAL HepG2 Assay for human T-Cell-Factor with beta-catenin (TCF/b-cat) (AID 2282965); details: HepG2 TCF/beta-catenin cis-reporter transcription, actives raise or lower the signal
Method in brief: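 Measured: reporter mRNA in HepG2 transiently transfected with cis-promoter reporter units, 24 h after chemical addition. Fitting was bidirectional, DMSO as negative control.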

[15] = ATG_TA_CIS: Attagene CIS-FACTORIAL HepG2 Assay for human TA Basal Promoter (AID 2282964); details: HepG2 Attagene CIS-factorial TA basal promoter reporter; actives raise or lower the signal
Method in brief: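 Transient MRTU transfection of HepG2 preceded 24 h compound exposure. Reporter mRNA levels were then read by RT-PCR with capillary electrophoresis, and this background-control endpoint was fitted bidirectionally to DMSO.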

[16] = ATG_GAL4_TRANS: Attagene TRANS-FACTORIAL HepG2 Assay for GAL4 (Internal Marker) (AID 2282976; active means hit-call score of the fitted dose curve at least 0.9, where 1 is the maximum); details: HepG2 Attagene TRANS GAL4 internal marker reporter
Method in brief: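 RT-PCR/capillary electrophoresis readout of reporter mRNA. HepG2, transient MRTU transfection (GAL4-UAS reporters), 24 h compound exposure. Background-control endpoint, positive direction vs DMSO baseline.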

[17] = target: Transcription factor Sp1 (Homo sapiens) (UniProt P08047); assay: ATG_Sp1_CIS: Attagene CIS-FACTORIAL HepG2 Assay for human Specificity Protein 1 (Sp1) (AID 2282961); details: HepG2 Sp1 cis-reporter transcription, actives raise or lower the signal
Transcription factor Sp1 (Homo sapiens), sequence (P08047 whole entry, looked up, the tested form may be a part): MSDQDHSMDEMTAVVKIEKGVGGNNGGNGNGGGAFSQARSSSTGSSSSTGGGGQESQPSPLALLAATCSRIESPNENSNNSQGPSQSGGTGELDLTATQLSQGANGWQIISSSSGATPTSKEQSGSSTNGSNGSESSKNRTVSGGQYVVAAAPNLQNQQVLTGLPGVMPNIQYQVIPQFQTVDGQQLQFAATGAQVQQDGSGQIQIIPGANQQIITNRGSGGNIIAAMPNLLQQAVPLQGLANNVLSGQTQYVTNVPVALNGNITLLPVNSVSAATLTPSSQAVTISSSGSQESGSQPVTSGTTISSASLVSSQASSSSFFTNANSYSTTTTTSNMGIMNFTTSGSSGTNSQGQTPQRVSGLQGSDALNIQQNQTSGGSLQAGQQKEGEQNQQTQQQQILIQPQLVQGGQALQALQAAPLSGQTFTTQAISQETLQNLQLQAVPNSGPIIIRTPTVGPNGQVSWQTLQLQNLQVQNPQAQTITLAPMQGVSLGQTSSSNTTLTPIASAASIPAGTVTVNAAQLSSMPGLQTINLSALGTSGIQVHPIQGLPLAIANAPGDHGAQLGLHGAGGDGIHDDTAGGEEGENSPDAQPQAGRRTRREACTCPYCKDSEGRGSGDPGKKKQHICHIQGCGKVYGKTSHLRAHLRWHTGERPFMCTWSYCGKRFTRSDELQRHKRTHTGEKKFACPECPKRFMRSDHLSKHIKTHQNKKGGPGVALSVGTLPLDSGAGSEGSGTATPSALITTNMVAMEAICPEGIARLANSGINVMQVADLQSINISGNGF
Method in brief: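 Endpoint reflects endogenous Sp1 transcriptional activity, not an exogenous fusion protein: HepG2 cells with transfected cis-regulated reporters, 24 h dosing, RT-PCR/capillary electrophoresis mRNA read-out, DMSO-normalised bidirectional fit.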

[18] = target: Steroid hormone receptor ERR1 (Homo sapiens) (UniProt P11474); assay: ATG_ERRa_TRANS: Attagene TRANS-FACTORIAL HepG2 Assay for human Estrogen-Related Receptor alpha (ERRa) (AID 2282971; active means hit-call score of the fitted dose curve at least 0.9, where 1 is the maximum); details: HepG2 Attagene TRANS reporter, ERRa transactivation
Steroid hormone receptor ERR1 (Homo sapiens), sequence (P11474 whole entry, looked up, the tested form may be a part): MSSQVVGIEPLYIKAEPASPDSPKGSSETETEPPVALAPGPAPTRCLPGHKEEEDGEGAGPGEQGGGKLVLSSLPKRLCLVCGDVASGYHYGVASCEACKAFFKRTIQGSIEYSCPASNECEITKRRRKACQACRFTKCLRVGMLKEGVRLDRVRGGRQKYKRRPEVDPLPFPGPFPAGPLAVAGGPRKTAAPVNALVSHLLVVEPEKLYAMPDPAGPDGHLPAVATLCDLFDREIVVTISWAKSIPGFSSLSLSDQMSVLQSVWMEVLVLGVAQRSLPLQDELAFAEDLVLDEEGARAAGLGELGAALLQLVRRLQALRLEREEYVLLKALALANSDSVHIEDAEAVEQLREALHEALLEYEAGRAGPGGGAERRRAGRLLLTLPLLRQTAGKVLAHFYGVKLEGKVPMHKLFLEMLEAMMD
Method in brief: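 Transfected HepG2, 24 h dosing, ERRa-Gal4 chimera driving GAL4-UAS reporter. Readout: reporter mRNA via RT-PCR plus capillary electrophoresis (fluorescence). Positive direction vs DMSO control.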

[19] = target: Nuclear receptor subfamily 1 group I member 3 (Homo sapiens) (UniProt Q14994); assay: ATG_CAR_TRANS: Attagene TRANS-FACTORIAL HepG2 Assay for human Constitutive Androstane Receptor (CAR) (AID 2282969; active means hit-call score of the fitted dose curve at least 0.9, where 1 is the maximum;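 further: activators raise reporter mRNA above DMSO so AC50 marks induction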); details: HepG2 Attagene TRANS-FACTORIAL CAR reporter
Nuclear receptor subfamily 1 group I member 3 (Homo sapiens), sequence (Q14994 whole entry, looked up, the tested form may be a part): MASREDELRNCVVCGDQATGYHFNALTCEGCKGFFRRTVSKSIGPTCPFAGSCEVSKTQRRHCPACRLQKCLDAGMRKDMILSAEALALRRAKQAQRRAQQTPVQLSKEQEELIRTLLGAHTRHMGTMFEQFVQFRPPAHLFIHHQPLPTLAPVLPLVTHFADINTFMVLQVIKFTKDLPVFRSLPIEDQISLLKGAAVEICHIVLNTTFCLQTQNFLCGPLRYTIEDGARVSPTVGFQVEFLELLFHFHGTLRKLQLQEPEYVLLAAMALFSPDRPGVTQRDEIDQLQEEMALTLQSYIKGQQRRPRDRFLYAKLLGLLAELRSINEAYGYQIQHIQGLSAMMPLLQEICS
Method in brief: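 Signal is reporter mRNA induction relative to DMSO, measured 24 h after dosing by RT-PCR with fluorescent primer extension and capillary electrophoresis. Human HepG2 liver cells carried transiently transfected chimeric NR-Gal4/GAL4-UAS reporter constructs.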

[20] = target: Estrogen receptor (Homo sapiens) (UniProt P03372); assay: ATG_ERa_TRANS: Attagene TRANS-FACTORIAL HepG2 Assay for human Estrogen Receptor alpha (ERa) (AID 2282970; active means hit-call score of the fitted dose curve at least 0.9, where 1 is the maximum); details: HepG2 Attagene TRANS ERa GAL4 reporter, mRNA
Estrogen receptor (Homo sapiens), sequence (P03372 whole entry, looked up, the tested form may be a part): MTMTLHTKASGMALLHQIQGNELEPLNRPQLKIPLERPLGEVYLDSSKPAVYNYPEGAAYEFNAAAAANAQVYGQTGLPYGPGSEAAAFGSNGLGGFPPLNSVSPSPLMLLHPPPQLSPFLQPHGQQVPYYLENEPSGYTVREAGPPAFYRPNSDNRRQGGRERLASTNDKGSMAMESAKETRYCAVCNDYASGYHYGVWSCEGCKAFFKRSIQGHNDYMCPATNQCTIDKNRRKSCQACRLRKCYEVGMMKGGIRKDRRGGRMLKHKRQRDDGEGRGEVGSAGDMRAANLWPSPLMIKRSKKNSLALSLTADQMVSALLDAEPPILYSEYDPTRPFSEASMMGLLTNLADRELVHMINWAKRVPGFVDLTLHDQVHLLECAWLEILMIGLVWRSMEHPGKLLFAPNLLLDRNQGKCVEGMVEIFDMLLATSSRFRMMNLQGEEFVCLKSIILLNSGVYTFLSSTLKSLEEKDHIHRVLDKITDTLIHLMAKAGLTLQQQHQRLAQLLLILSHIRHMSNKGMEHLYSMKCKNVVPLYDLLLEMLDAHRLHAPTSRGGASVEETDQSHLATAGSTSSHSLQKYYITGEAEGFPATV
Method in brief: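 Reporter mRNA induction after 24 hours, detected by fluorescent RT-PCR and capillary electrophoresis, gives the read-out. Cells are HepG2 transiently transfected with GAL4-UAS reporter transcription units responding to chimeric NR-Gal4. Activity is taken as gain of signal over DMSO baseline.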

Measured: AC50

COc1cc([C@@H]2c3cc4c(cc3[C@@H](O[C@@H]3O[C@@H]5CO[C@@H](C)O[C@H]5[C@H](O)[C@H]3O)[C@H]3COC(=O)[C@H]23)OCO4)cc(OC)c1O
active: [2] 35.2 µM
not listed: [14] | [15] | [16] | [17] | [18] | [19] | [20]
inactive: all other assays above

Cc1ncc[nH]1
not listed: [6] | [13] | [15] | [16] | [17] | [18] | [19] | [20]
inactive: all other assays above

Clc1ccc(C(c2ccccc2Cl)C(Cl)Cl)cc1 (centres undefined)
active: [2] 1.5 µM | [3] 31.9 µM | [4] 27.3 µM | [5] 182 µM | [7] 161 µM | [14] 59.9 µM | [8] 23.7 µM
inactive: [1] | [6] | [15] | [9] | [11] | [12] | [16]

COCCc1ccc(OCC(O)CNC(C)C)cc1 (centres undefined)
active: [2] 55 µM
not listed: [4] | [13] | [16] | [19] | [20]
inactive: all other assays above

CCc1ccc(O)c(OC)c1
not listed: [4] | [10] | [13] | [16] | [18] | [20]
inactive: all other assays above

COc1cc(C(C)C)ccc1C
not listed: [12] | [13] | [16] | [17] | [18] | [19] | [20]
inactive: all other assays above

CSCCC=O
active: [2] 10.9 µM
not listed: [4] | [12] | [20]
inactive: all other assays above

Cc1c(C2(c3cc(Br)c(O)c(Br)c3C)OS(=O)(=O)c3ccccc32)cc(Br)c(O)c1Br
active: [2] 11 µM | [10] 22.7 µM
not listed: [4] | [18] | [20]
inactive: all other assays above

CC(C)C[C@H](NC(=O)OCC1c2ccccc2-c2ccccc21)C(=O)O
active: [2] 28.2 µM | [3] 14.7 µM | [6] 69.1 µM
not listed: [4] | [10] | [13] | [18] | [20]
inactive: all other assays above

C[C@H]1O[C@@H](O[C@H]2[C@@H](O)C[C@H](O[C@H]3[C@@H](O)C[C@H](O[C@H]4CC[C@@]5(C)[C@H](CC[C@@H]6[C@@H]5C[C@@H](O)[C@]5(C)[C@@H](C7=CC(=O)OC7)CC[C@]65O)C4)O[C@@H]3C)O[C@@H]2C)C[C@H](O)[C@@H]1O
active: [1] 0.0811 µM | [2] 0.271 µM | [17] 0.042 µM | [6] 0.0822 µM | [7] 3.54 µM | [14] 1.03 µM | [10] 0.226 µM | [11] 0.141 µM
inactive: [3] | [5] | [15] | [8] | [9] | [12]

Nc1ccc(NCCO)c([N+](=O)[O-])c1
not listed: [4] | [10] | [12] | [19] | [20]
inactive: all other assays above

CC(=O)C1(C)CC2=C(CCCC2(C)C)CC1C (centres undefined)
active: [2] 25.6 µM | [3] 100 µM | [17] 162 µM | [6] 85.8 µM | [14] 73.3 µM | [8] 148 µM
not listed: [4] | [13] | [18] | [20]
inactive: all other assays above

O=C(c1ccccc1)C(O)c1ccccc1 (centres undefined)
active: [2] 57 µM
not listed: [4] | [13] | [16] | [18] | [20]
inactive: all other assays above

O=CN1CCOCC1
not listed: [4] | [10] | [13] | [16] | [18] | [19]
inactive: all other assays above

c1ccc(CCc2ccccc2)cc1
active: [2] 26.1 µM | [17] 169 µM
not listed: [4] | [18] | [20]
inactive: all other assays above

CC(C)=CCCC(C)CC(=O)O (centres undefined)
active: [2] 27.3 µM
not listed: [12] | [13] | [15] | [16] | [17] | [18] | [20]
inactive: all other assays above

Reference: PubChem BioAssay (EPA / NIEHS)
